This note sets out measurements from PubChem BioAssay.

Several values for one entry are separate records, joined by “and”; a condition that tells them apart may be missing. Equal values may be shown once. Values without a mark were called inactive. Activity calls are given as the source filed them.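 How the source made its calls, unless noted: active means inhibition above 50%; inactive means the rest.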

A short description of the first test: antimalarial activity against Dd2 strain (AID 2302;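 active means growth inhibition above 50% at the single 2 µM test dose, taken to imply half-maximal potency below 2 µM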;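 further: 0% = DMSO untreated growth and 100% = chloroquine plus artemisinin killed control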). Conditions: P. falciparum Dd2 in RBCs, LDH growth readout, 72 h; at 2 µM; hits give high values.
Regarding `COC(=O)c1ccc(CC(C)NCC(O)c2cccc(C(F)(F)F)c2)c(Cl)c1` (stereo not drawn), the growth inhibition was 98% (active).
On to `Cn1cc(CN2CCC(CCOC(c3ccccc3)c3ccccc3)CC2)cn1`, for which the growth inhibition was 100% (active).
On the same count and under the same terms, the same measure for `COc1cc(/C=C/C(=O)NC2CCC(CN3CCC(c4c[nH]c5ccccc45)CC3)CC2)ccc1O` (stereo not drawn): 45% and 44%.

A further test in a line: HepG2 cytotoxicity, primary screen, cytotoxicity control for P. falciparum antimalarial project, cell-based, ATP luminescence (AID 2303).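 Further: 0% = DMSO wells and 100% = digitonin-killed cells.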 Conditions: HepG2 viability, 24-48 h, at 10 µM, hits give high values.
For orientation: inhibition means the drop in the measured response relative to a control, in per cent. Consider `COc1ccc(CC(C)NCC(O)c2cccc(Cl)c2F)cc1` (stereo not drawn), for which the inhibition was 3%.
The same measure, in the same setting: under `O=C(NC1CCC(CN2CCC(c3c[nH]c4ccccc34)CC2)CC1)c1cnn(-c2ccccc2)c1-c1ccccc1Cl` (stereo not drawn) stands 66% (active).
The same measure, in the same setting: under `COc1ccc(OC)c([C@H](O)[C@@H](C)NCc2cc(Cl)ccc2O)c1` stands 11%; under `OC1(CNCc2ccccc2)CCN(CCc2c[nH]c3ccc(F)cc23)CC1`, 39%.
The same measure, in the same setting: under `CNC(=O)c1ccc2[nH]cc(C3CCN(CC4CCC(NC(=O)/C=C/c5ccccc5Cl)CC4)CC3)c2c1` (stereo not drawn) stands 12%; under `CC(Cc1ccc(SC(C)C)cc1)NCC(O)c1cccc(Cl)c1` (stereo not drawn), 5%; under `CS(=O)(=O)Nc1ccc2c(C3CCN(CC4CCN(C(=O)/C=C/c5ccc(Cl)c(Cl)c5)CC4)CC3)c[nH]c2c1`, 28%.
Turning to `COC(=O)/C=C/c1ccc(C[C@@H](C)NC[C@H](O)c2cccc(C(F)(F)F)c2)cc1`, the inhibition was 41%.
With `COCCNCc1cccc(-c2ccc(CN(C(=O)Nc3ccccc3)C3CCN(Cc4ccccc4)CC3)cc2)c1`, the inhibition was 25%.
On the same count and under the same terms, under `Cc1ccc(C[C@@H](C)NC[C@H](O)c2cccc(C(F)(F)F)c2)cc1` stands 10% and 6%.
